{"source": "PubChem BioAssay (NCATS)", "note": "Records with an inconclusive call do not appear. Entries that show only a call come without a potency. The source made the active and inactive calls. Calls follow the shape of the dose curve; as a rule, active = well fitted cell-killing curve with a large enough effect; inconclusive = small, poorly fitted or top-dose-only effect, or effect the other way; inactive = no such curve, though single readings can be large or run the other way. Potency is read from the fitted curve at half-maximal effect."}
{"test": "Quantitative High-Throughput drug screen in 47 multiple myeloma cell lines against the NCATS MIPE library collection: KMS12PE_JCRB cell viability assay (AID 1918972); also: nearly all actives have a fitted effect of over 30% in size", "details": "KMS12PE myeloma viability, CellTiter-Glo ATP, 48 h; series mostly up to 45.8 µM", "text": "PI: Beverly A. Mock Ph.D.\nLaboratory of Cancer Biology and Genetics,\nCenter for Cancer Research, National Cancer Institute,\nNational Institute of Health, Bethesda, Maryland\nDrug resistance and disease progression are common in multiple myeloma (MM) patients, underscoring the need for new therapeutic combinations. […] We hypothesized that effective combinations would reduce MYC expression and enhance p16 activity. […] These preclinical data identify potentially useful drug combinations for evaluation in drug-resistant MM and reveal potential mechanisms of combined drug sensitivity.\nDescribed herein is the primary MIPE qHTS used to cherrypick compounds. Validated compounds were then further tested for potential synergistic activiy.\n[1] Peat TJ, Gaikwad SM, Dubois W, Gyabaah-Kessie N, Zhang S, Gorjifard S, Phyo Z, Andres M, Hughitt VK, Simpson RM, Miller MA, Girvin AT, Taylor A, Williams D, D'Antonio N, Zhang Y, Rajagopalan A, Flietner E, Wilson K, Zhang X, Shinn P, Klumpp-Thomas C, McKnight C, Itkin Z, Chen L, Kazandijian D, Zhang J, Michalowski AM, Simmons JK, Keats J, Thomas CJ, Mock BA. Drug combinations identified by high-throughput screening promote cell cycle transition and upregulate Smad pathways in myeloma. Cancer Lett. 2023 Aug 1;568:216284. doi: 10.1016/j.canlet.2023.216284. Epub 2023 Jun 24. PMID: 37356470; PMCID: PMC10408729.\nSEQUENCE No. (e.g., 1, 2, 3, etc.); […] (e.g., Cells, Incubation, Reagent, etc.); VALUE and DESCRIPTION.\n1; Cells; 5 uL; white, solid bottom 1536-well Greiner assay plate.\n2; Compounds; 23 nL; Kalypsis pin tool (Wako USA) equipped with a 1536-well pin head to transfer to the assay plates.\n3; Incubation; 48 hours; 37C incubation.\n4; Reagent;5uL; CellTiter Glo (Promega).\n5; Detector; 425V; Luminescence; Viewlux PerkinElmer.\nNOTES (numbers refer to Sequence numbers above)\n1. The cell-based screening methods employed in this study were like those previously published. Briefly, the corresponding myeloma cell lines were screened in 1,536-well plates with 500 cells, 5-uL per well for inhibition of cell viability (assessed by measuring ATP levels with CellTiterGlo).\n2. NCATS MIPE 4.0 library of approved and investigational drugs were added using the Kalypsis pin tool. Wells treated with DMSO only for 100% viability and media only wells for 0% viability were used as controls.\n3. The assay plates were covered and incubated for 48 hours in a 37C, 5% CO2 incubator with controlled humidity.\n4. After 48 hours, CellTilter-GloTM luminescent substrate mix (Promega) reagent was added to the assay plate and plates we incubated for 5 min at room temperature.\n5. Signal was measured as median relative luminescence units on a ViewLux (PerkinElmer) multiplate reader.\n[1] Heske CM, Davis MI, Baumgart JT, Wilson K, Gormally MV, Chen L, Zhang X, Ceribelli M, Duveau DY, Guha R, Ferrer M, Arnaldez FI, Ji J, Tran HL, Zhang Y, Mendoza A, Helman LJ, Thomas CJ. Matrix Screen Identifies Synergistic Combination of PARP Inhibitors and Nicotinamide Phosphoribosyltransferase (NAMPT) Inhibitors in Ewing Sarcoma. Clin Cancer Res. 2017 Dec 1;23(23):7301-7311. doi: 10.1158/1078-0432.CCR-17-1121. Epub 2017 Sep 12. PMID: 28899971; PMCID: PMC6636827."}
{"compound": "COc1cc2nc(N3CCCN(C)CC3)nc(NC3CCN(Cc4ccccc4)CC3)c2cc1OC", "Potency": "2.35 µM (active)"}
{"compound": "C[C@@H](CN1CC(=O)NC(=O)C1)N1CC(=O)NC(=O)C1", "Potency": "1.66 µM (active)"}
{"compound": "CN1CCN(c2c(F)cc3c(=O)c(C(=O)O)cn4c3c2OCN4C)CC1", "Potency": "inactive"}
{"compound": "CCOc1cc(N)c(Cl)cc1C(=O)NCC1CN(Cc2ccc(F)cc2)CCO1", "note": "(stereo not given)", "Potency": "inactive"}
{"compound": "N=C(N)c1ccc(OCCCCCOc2ccc(C(=N)N)cc2)cc1", "Potency": "5.9 µM (active)"}
{"compound": "CC(C)(C#N)c1cc(Cn2cncn2)cc(C(C)(C)C#N)c1", "Potency": "inactive"}
{"compound": "O=NN(CCCl)C(=O)NC1CCCCC1", "Potency": "inactive"}
{"compound": "CCN[C@H]1C[C@H](C)S(=O)(=O)c2sc(S(N)(=O)=O)cc21", "Potency": "inactive"}
{"compound": "CN(CCOc1ccc(CC2SC(=O)NC2=O)cc1)c1ccccn1", "note": "(stereo not given)", "Potency": "inactive"}
{"compound": "CC(C)OC(=O)C(C(=O)OC(C)C)=C1SC=CS1", "Potency": "inactive"}
{"compound": "O[C@@H](CNC[C@H](O)[C@H]1CCc2cc(F)ccc2O1)[C@@H]1CCc2cc(F)ccc2O1", "Potency": "14.8 µM (active)"}
{"compound": "O=C(N[C@H](CO)[C@H](O)c1ccc([N+](=O)[O-])cc1)C(Cl)Cl", "Potency": "inactive"}
{"compound": "CCN(CC)CCn1c(=O)c(Cc2ccc(OC)cc2)nc2ccccc21", "Potency": "inactive"}
{"compound": "CCCc1cc(C(N)=S)ccn1", "Potency": "inactive"}
{"compound": "CC(C)OC(=O)OCOP(=O)(CO[C@H](C)Cn1cnc2c(N)ncnc21)OCOC(=O)OC(C)C", "Potency": "29.6 µM (active)"}
{"compound": "CCC(=O)O[C@]1(C(=O)SCF)[C@H](C)C[C@H]2[C@@H]3C[C@H](F)C4=CC(=O)C=C[C@]4(C)[C@@]3(F)[C@@H](O)C[C@@]21C", "Potency": "inactive"}
{"compound": "CC(=O)Oc1ccccc1C(=O)Nc1ncc([N+](=O)[O-])s1", "Potency": "24.1 µM (active)"}
{"compound": "O=c1cc(O)c(Cl)c[nH]1", "Potency": "6.62 µM (active)"}
{"compound": "CC(=O)[C@H]1CC[C@H]2[C@@H]3CC=C4C[C@@H](O)CC[C@]4(C)[C@H]3CC[C@]12C", "Potency": "inactive"}
{"compound": "CN(C)CCc1c[nH]c2ccc(C[C@H]3COC(=O)N3)cc12", "Potency": "inactive"}
{"compound": "CC1CC2C3CCC4=CC(=O)C=C[C@]4(C)[C@@]3(F)[C@@H](O)C[C@]2(C)[C@@]1(O)C(=O)CO", "note": "(stereo not given in full)", "Potency": "inactive"}
{"compound": "Cc1onc(-c2ccccc2Cl)c1C(=O)N[C@@H]1C(=O)N2[C@@H]1SC(C)(C)[C@@H]2C(=O)O", "Potency": "inactive"}
{"compound": "COc1ccccc1OCC(O)COC(N)=O", "note": "(stereo not given)", "Potency": "inactive"}
{"compound": "N[C@@H](C(=O)N[C@@H]1C(=O)N2C(C(=O)O)=C(Cl)CS[C@H]12)c1ccccc1", "Potency": "inactive"}
{"compound": "NC(=O)c1ccc2[nH]ccc2c1", "Potency": "inactive"}
{"compound": "COc1nc(N)nc2c1ncn2[C@@H]1O[C@H](CO)[C@@H](O)[C@@H]1O", "Potency": "inactive"}
{"compound": "Nc1nc(N)nc(-c2cc(Cl)ccc2Cl)n1", "Potency": "inactive"}
{"compound": "CC(C)C[C@H](NC(=O)[C@H](CCc1ccccc1)NC(=O)CN1CCOCC1)C(=O)N[C@@H](Cc1ccccc1)C(=O)N[C@@H](CC(C)C)C(=O)[C@@]1(C)CO1", "Potency": "0.001 µM (active)"}
{"compound": "COc1cc([C@@H]2c3cc4c(cc3[C@H](O)[C@H]3COC(=O)[C@H]23)OCO4)cc(OC)c1OC", "Potency": "inactive"}
{"compound": "CC1=NN(c2ccccc2)C(=O)C1", "Potency": "inactive"}
{"compound": "C[C@@H]1CN(c2c(F)c(N)c3c(=O)c(C(=O)O)cn(C4CC4)c3c2F)C[C@H](C)N1", "Potency": "inactive"}
{"compound": "CC(C)C1CCC(C(=O)N[C@H](Cc2ccccc2)C(=O)O)CC1", "note": "(stereo not given in full)", "Potency": "inactive"}
{"compound": "O=C(O)C1CCCN(CCC=C(c2ccccc2)c2ccccc2)C1", "note": "(stereo not given)", "Potency": "inactive"}
{"compound": "CNC(=O)c1cc(Oc2ccc(NC(=O)Nc3ccc(Cl)c(C(F)(F)F)c3)cc2)ccn1", "Potency": "3.72 µM (active)"}
{"compound": "COc1ncnc(NS(=O)(=O)c2ccc(N)cc2)c1OC", "Potency": "inactive"}
{"compound": "COc1c(N2CCNC(C)C2)c(F)cc2c(=O)c(C(=O)O)cn(C3CC3)c12", "note": "(stereo not given)", "Potency": "inactive"}
{"compound": "CNS(=O)(=O)Cc1ccc2[nH]cc(CCN(C)C)c2c1", "Potency": "inactive"}
{"compound": "Cc1cc(NS(=O)(=O)c2ccc(N)cc2)no1", "Potency": "inactive"}
{"compound": "Nc1[nH]c(=O)ncc1F", "Potency": "inactive"}
{"compound": "CC1=CC(=O)c2ccccc2C1=O", "Potency": "inactive"}
